The campaign covered roughly 360,000 compounds. About 9,100 (2.5%) were called active. Another 4% or so got no clear call; they are omitted. No stated cut-off is given here; in the data, active means max response below about -50%; inconclusive means no clear call, values can overlap the other calls; inactive means above that. Only a selection was taken, and actives are over-represented in it overall.
target: D(3) dopamine receptor (Homo sapiens) (UniProt P35462); assay: qHTS of D3 Dopamine Receptor Antagonist: qHTS; conditions: D3R cells, DiscoveRx beta-arrestin luminescence, antagonist mode; active compounds read low
Summary of the method: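 Cells expressing the human receptor were seeded at 1500 cells/well, incubated overnight at 37 degrees C in 5% CO2, then exposed to library compounds with dopamine controls for 90 minutes at 37 degrees C before luminescent detection.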
On the % scale 0 is the no-effect control and ±100 the full control effect.

Chain of D(3) dopamine receptor (Homo sapiens) (P35462 whole entry, looked up): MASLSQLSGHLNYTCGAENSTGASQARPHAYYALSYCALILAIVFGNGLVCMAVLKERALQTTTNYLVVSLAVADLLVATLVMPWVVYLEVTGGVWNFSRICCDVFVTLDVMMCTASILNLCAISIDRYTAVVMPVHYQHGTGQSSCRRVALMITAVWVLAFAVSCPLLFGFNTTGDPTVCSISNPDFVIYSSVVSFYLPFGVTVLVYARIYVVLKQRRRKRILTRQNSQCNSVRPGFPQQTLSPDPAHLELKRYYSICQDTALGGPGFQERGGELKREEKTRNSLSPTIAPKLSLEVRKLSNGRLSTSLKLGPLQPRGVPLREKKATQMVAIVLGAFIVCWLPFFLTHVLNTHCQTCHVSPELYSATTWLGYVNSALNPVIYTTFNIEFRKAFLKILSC

Max response, negative = inhibition, active:
COc1ccc(Nc2oc(-c3ccccc3Cl)nc2C#N)cc1 -54.1%
COc1ccc(C[C@H]2CN3C(=NC[C@H]3C)N2CCNC(=O)CCC2CCCCC2)cc1 -71.7%
CN1CCN(CCCCOc2cccc3ccccc23)CC1 -59%
Oc1ccccc1/C=N/n1c(-c2cccs2)n[nH]c1=S -79.6%
COc1ccc(CNC(=O)C[C@H]2C[C@H](C(=O)N3CCOCC3)[C@@]3(CCC4CCCC4)c4[nH]c5ccc(Cl)cc5c4CCN3C2=O)cc1OC -63%
COc1ccc(CC(=O)N/N=C/c2cc([N+](=O)[O-])cc(Br)c2O)cc1 -79.9%
COCCCNCC(=O)Nc1sc(C)c(C)c1C(=O)OC -52.8%
COCCCNCCOCCOc1ccc(Cl)cc1Br -97.1%
O=C(/C=C/c1ccc(Cl)c([N+](=O)[O-])c1)c1ccc(O)cc1 -79.6%
O=C(CSC1=Nc2ccccc2C2=NC(c3ccccc3)C(=O)N12)NCC1CCCO1 (stereo not drawn) -66.9%
CCOC(=O)C1Sc2[nH]c(=O)sc2C(c2ccc(Cl)cc2)C1C(=O)OCC (stereo not drawn) -67.4%
O=c1[nH]c2ccccc2n1C1CCN(CCOc2ccccc2)CC1 -110%
CCN1CCN(C(c2cccnc2)c2cc(Cl)c3cccnc3c2O)CC1 (stereo not drawn) -91.7%
c1ccc(CCC2=NCCn3cccc32)cc1 -55.5%

Max response, negative = inhibition, inactive:
COc1ccc(Cl)cc1NC(=O)C(C)N1CCc2ccccc21 (stereo not drawn) -7.48%
CCCCCCNC(=O)O[C@H]1CN(C(=O)OC(C)C)N(C(=O)OC(C)C)[C@@H]2CN(S(=O)(=O)c3ccc(C)cc3)C[C@]12O 1.36%
COc1cccc(C(O)c2nc(-c3ccc(C)c(C)c3)cs2)c1 (stereo not drawn) 0%
CCOC(=O)C1=CCC(c2ccc(F)cc2)N(S(=O)(=O)c2ccc(C)cc2)C1 (stereo not drawn) -25.7%
COc1ccc(N2CCN(C(=O)CNC(=O)c3ccc(Br)o3)CC2)cc1 4.35%
CC(=O)c1c(C)[nH]c(C(=O)NCCCN2CCCC2)c1C 11.6%
O=C(NCCS(=O)(=O)NCc1ccc(F)cc1)c1ccccc1 -8.19%
CC1CCCN(CC(=O)Nc2cc(Cl)ccc2Oc2ccccc2)C1 (stereo not drawn) 0.948%
COC(=O)c1cc(S(=O)(=O)NC2CCN(Cc3ccccc3)CC2)cn1C 11.7%
O=C(O)C1=C(C(=O)O)C2CCC1C2 -3.55%
COC(=O)[C@]12CCCCC=C1N(Cc1ccc3c(c1)OCO3)C(=O)[C@H](CC(=O)N1CCOCC1)C2 6.26%
Cc1cccc(NC(=O)c2nc(S(=O)(=O)Cc3ccccc3)ncc2Cl)c1 -1.08%
Nc1nc2ncccn2c1-c1ccccc1 -1.52%
CCCCC(O)C1=C[N+](=O)CC=C1 (stereo not drawn) 7.65%
C[C@@H]1CC2=C(C(=O)OC(C)(C)O2)[C@@H](C2CC2)O1 20%
COc1cc(COCC(O)CN2CCN(Cc3ccc4c(c3)OCO4)CC2)cc(OC)c1OC (stereo not drawn) -12.9%
Cc1ccc(C(=O)N/C(=C/c2cccnc2)C(=O)O)cc1 0%
COc1ccc(CN2CC(C(=O)NCCN3CCN(c4ccccc4F)CC3)CC2=O)cc1 (stereo not drawn) -22.6%
COc1ccc(C(=NN)c2ccc(OC)cc2)cc1 -10.2%
O=C(Nc1cccc2ccccc12)c1[nH]c(-c2ccccc2)c2c1C(=O)N(C1CC1)C2=O 81%
Cc1ccc(S(=O)(=O)N[C@H](CO)C(C)C)cc1 -14.1%
CC(C)NC(=O)Nc1ccc2c(c1)C(=O)N([C@H](C)CO)C[C@H](C)[C@@H](CN(C)Cc1ccc(C(F)(F)F)cc1)OCCCC[C@@H](C)O2 -28.7%
CCOC(=O)c1cc(NC(=O)c2cccnc2)ccn1 -0.585%
CC(C)c1cccc(-c2csc(C(O)c3ccccc3)n2)c1 (stereo not drawn) -27.4%
O=C(CSc1ncn[nH]1)NCc1ccc2c(c1)OCO2 5.23%
CC(=O)Nc1cc(-c2ccccc2F)cn2c(-c3cccc(C(F)(F)F)c3)cnc12 -2.07%
CC1(C(=O)Nc2ccc3c(c2)OCCO3)CN(S(C)(=O)=O)CC(=O)N1Cc1cccc(F)c1 (stereo not drawn) 3.16%
CC(C)Cc1ccc(-c2cc3nc(NCc4cccc(Cl)c4)ccn3n2)cc1 16.3%
CCOC(=O)[C@]12CCC=C1N(Cc1ccco1)C(=O)[C@H](CC(=O)N1CCSCC1)C2 2.85%
CC(C)(C)C(=O)NNC(=O)c1ccc(Oc2cc(Cl)cc(Cl)c2)o1 19.5%
CC(C)C[C@H]1CNC(=O)C(=O)N1C[C@@H]1CCCN1C[C@H](Cc1ccccc1)N1C[C@H](CC(C)C)N(CC2CCCCCC2)C(=O)C1=O -0.867%
COCC(=O)N(C)C[C@H]1Oc2cc(Br)ccc2S(=O)(=O)N([C@H](C)CO)C[C@H]1C 15.2%
CCC(CC)C(=O)N1CC(=O)Nc2ccc(Br)cc2C1c1ccccc1 (stereo not drawn) 4.84%
COc1ccc(C(NC(=O)C2CCN(CCCc3ccccc3)CC2)c2cccs2)cc1 (stereo not drawn) -15.9%
CN(C)CCCOc1ccc(-c2ccc3nccn3c2)cn1 1.66%
COc1ccc(CN2CN(C(C)C)CSC2=S)cc1 -12.9%
O=C(NNS(=O)(=O)Cc1ccccc1)c1ccc([N+](=O)[O-])cc1 -19%
COC(=O)[C@]12CCCCC=C1N(Cc1ccc(Cl)cc1Cl)C(=O)[C@H](CC(=O)NCc1cccc3ccccc13)C2 -15.1%
COCCCNc1nc2ccccc2nc1NS(=O)(=O)c1ccc(F)cc1 0.291%
COc1ccc(-c2nc3ccc(Br)cn3c2Cc2ccc(C)cc2)cc1OC 33.3%
O=C1C(Sc2cccc(F)c2)=C[C@@]2(O)CC[C@@H](O)[C@]1(Sc1cccc(F)c1)[C@H]2O 4.49%
CC(C)c1cc(C(=O)N(C)C2CCCN(Cc3ccccc3F)C2)n(C)n1 (stereo not drawn) -9.14%
Cc1ccc2nc(-c3ccccc3)c(CC3CCCCC3)n2c1 -9.93%
Brc1ccccc1CN1CCC(Cc2ccccc2)CC1 -26.3%

Source: PubChem BioAssay AID652054 (National Center for Advancing Translational Sciences (NCATS), 2013)
